Screening results: PubChem BioAssay, National Center for Advancing Translational Sciences (NCATS)
Only some compounds are listed: those with a hit (about 10% of all), similar ones and a draw of the others.
FLuc inh: Firefly luciferase inhibition profiling of diverse chemical library using quantitative high-throughput screening | Luciferin 4-monooxygenase (Photinus pyralis), P08659 | 76,000 tested, 2.5% active | Potency, µM (series often up to 115 µM), most hits filed as inhibitors | purified P. pyralis luciferase, luminescence, biochemical | AID 1347043, 2019; note: nearly all actives have a fitted effect of over 65% in size
Target sequence (P08659 whole entry, looked up): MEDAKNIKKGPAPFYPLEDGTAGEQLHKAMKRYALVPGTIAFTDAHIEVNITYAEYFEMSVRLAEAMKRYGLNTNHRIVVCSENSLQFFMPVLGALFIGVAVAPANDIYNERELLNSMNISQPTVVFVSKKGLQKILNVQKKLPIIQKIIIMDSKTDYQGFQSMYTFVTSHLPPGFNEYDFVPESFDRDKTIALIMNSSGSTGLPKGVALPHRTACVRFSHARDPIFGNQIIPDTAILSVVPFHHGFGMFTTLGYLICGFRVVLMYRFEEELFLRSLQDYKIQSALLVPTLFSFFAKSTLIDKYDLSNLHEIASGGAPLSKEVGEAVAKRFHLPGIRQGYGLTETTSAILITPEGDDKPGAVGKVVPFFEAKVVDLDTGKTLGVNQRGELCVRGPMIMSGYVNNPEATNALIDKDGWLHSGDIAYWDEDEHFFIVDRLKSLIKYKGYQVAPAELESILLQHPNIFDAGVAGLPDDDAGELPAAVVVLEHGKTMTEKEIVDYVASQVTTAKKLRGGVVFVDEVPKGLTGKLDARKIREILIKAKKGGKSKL
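Luminescence read by CCD imager after adding enzyme (10nM final) to wells holding compound, titrated in qHTS. Substrates 10uM each D-luciferin and ATP; buffer 50mM Tris acetate pH 7.5, 10mM Mg acetate, Tween-20, BSA.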
3T3 cytotox: Cytotoxic Profiling in NIH 3T3 Cell Line of Diverse Libraries Using Quantitative High-Throughput Screening. 94,000 tested, 4.3% active. Potency, µM (highest dose often 96.7 µM), without a hit: at the top dose activity change, negative = cytotoxicity, usual class: inhibitors. NIH 3T3 viability, CellTiter-Glo ATP luminescence, 48-72 h; note: nearly all actives have a fitted effect of over 55% in size
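Cytotoxicity is measured as loss of cellular ATP: NIH 3T3 cells (400/well) are exposed to compound for 48 or 72 hr at 37 °C, then CellTiter-Glo luminescence is imaged after 10 min at room temperature.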
HEK293 tox: Cytotoxic Profiling in HEK 293 Cell Line of Diverse Libraries Using Quantitative High-Throughput Screening | AID 1345083, 2018 | HEK 293 viability, ATP luminescence (CellTiter-Glo), 48-72 h | Potency, µM (doses to about 115 µM), inactives show top-dose activity change, negative = cytotoxicity, usual class: inhibitors | 94,000 tested, 6.6% active; note: nearly all actives have a fitted effect of over 60% in size
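Pintool-delivered compounds were incubated with HEK 293 cells (250 cells/well) at 37 degree Celsius for 48 or 72 hr. ATP-dependent luminescence (CellTiter-Glo) then reported remaining viable cells.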
NPR1 antag: Natriuretic polypeptide receptor (hNpr1) antagonism - Primary qHTS | HEK293 hNpr1 GloSensor cGMP, ANP-stimulated luminescence | Potency, µM (top dose mostly 46.3 µM), for inactives: at the top dose activity change, negative = inhibition, most hits filed as inhibitors | 76,000 tested, 1.6% active | AID 1347048, 2019; calls by dose curve; note: nearly all actives have a fitted effect of over 60% in size
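HEK293 cells stably expressing human Npr1 and cGMP GloSensor pGS-40F, loaded 2 h with 2% GloSensor reagent, given compound 30 min at room temperature. Luminescence read before and 20 min after 0.1 nM hNppA.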
GPT2 inh: Primary qHTS assay for inhibitors of Glutamate pyruvate transaminase 2 (GPT2); Alanine aminotransferase 2 (Homo sapiens), Q8TD30; Recombinant GPT2, coupled pyruvate oxidase/HRP Amplex Red fluorescence; Potency, µM (series often up to 57.7 µM), inactives show top-dose activity change, negative = inhibition, hits mostly inhibitors; 100,000 tested, 0.25% active; note: nearly all actives have a fitted effect of over 60% in size
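Inhibition is scored from Amplex Red fluorescence generated when pyruvate oxidase and HRP act on pyruvate released by GPT2. Reactions contain 10ng/uL enzyme, 250uM a-KG and 2mM L-alanine and run 30 min at room temperature.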
* hit, by the source's call; i = inactive; u = inconclusive; x = no result given; ! = repeats disagree; [ ] = another dose, or the depositor's remark. Unless noted, calls come from the whole dose curve; as a rule, active = well fitted curve in the direction sought with a large enough effect; inconclusive = small, poorly fitted or top-dose-only effect, or another doubt; inactive = no such curve, though single readings can be large; an effect the other way counts as inactive or inconclusive. % is set by controls: 0 for no effect and ±100 for the full control effect; potency is the fitted concentration of half-maximal effect.

SMILES	FLuc inh	3T3 cytotox	HEK293 tox	NPR1 antag	GPT2 inh
CC(C)(C)CCN1CC(Oc2cccc(C(=O)N3CCOCC3)c2)C1	i	u	u	15%	2%
O=C(NCC1CCCO1)c1ccc2oc(-c3ccc(C(F)(F)F)cc3)nc2c1 (stereo not given)	i	-20%	18µM*	u	u
O=[S+]1([O-])c2cccnc2OC(Cn2cccc2)CN1CCc1ccccc1 (stereo not given)	x	u	u	x	3%[27.3 µM]
CNC(=O)N1CCC(OC2CCN(Cc3ccccc3)CC2)CC1	i	-13%	6%	0%	i
CC(c1ccc(F)cc1)N1Cc2cc(NC(=O)Cc3cccs3)ccc2OCC1=O (stereo not given)	i	u	40µM*	u	i
CC(C)c1nc2c(c(-c3ccc(Cl)cc3)n1)CCN(Cc1ccc(N(C)C)cc1)CC2	x	-8%	-30%	x	i
COc1cccc(CCC2CCCN(C(=O)c3ccoc3C)C2)c1 (stereo not given)	i	u	32µM*	-2%	-4%
COc1ccc2nc([C@H]3CCN(CC(C)C)C3)[nH]c2c1	i	112µM*	89µM*	-14%[70.6 µM]	-20%[88.5 µM]
Fc1ccc(CN2CC(N3CCc4ccccc43)C2)cc1	x	-10%[138 µM]	-16%[172 µM]	x	-24%[88.5 µM]
COc1ccccc1-c1nnc2ccc(C(=O)NCc3ccc(F)cc3)cn12	x	-28%	u	x	i
CC1=C[C@@H](CN2CCC[C@H]2CO)[C@H](C(C)C)C[C@H]1Cc1nnc(-c2cncn2C)o1	i	100µM*	u	1%[70.6 µM]	-1%[88.5 µM]
O=S(=O)(c1cccnc1)N1CC[C@@H]2COCCN(Cc3cccnc3)[C@@H]2C1	x	5%	i	x	i
Cc1nn(-c2ccccc2)c2c1C(C(C)C)N(C1CCN(C(=O)c3ccccc3F)CC1)C2=O (stereo not given)	x	u	45µM*	x	x
COc1ccc(NC(=O)C2CCc3nnc(CN[S+](=O)([O-])c4ccccc4Cl)n32)cc1 (stereo not given)	x	-13%	-1%	x	3%
O=C1COc2ccc(-c3cc(F)cc(F)c3)nc2CN1Cc1ccccc1F	i	u	89µM*	1%[70.6 µM]	-20%[88.5 µM]
CCOc1ccc(NC(=O)COc2cccc(-c3nnc4n3CCCC4)c2)cc1	i	-15%	4%	1%	i
CCS(=O)(=O)c1ccc2oc([C@H]3CCN(Cc4c[nH]c5ccccc45)C3)nc2c1	i	u	u	-10%[70.6 µM]	0%[88.5 µM]
CCOc1ccccc1CN1CC[C@H](c2n[nH]c(C)n2)[C@H](NC(=O)C2CC2)C1	i	-25%	-13%	4%	-2%
C#CCNC(=O)c1nc2sccn2c1-c1cccc(OC)c1	x	-20%[138 µM]	-19%[172 µM]	x	i
COc1ccc(-c2cc(N3CCCC(NC(=O)c4cc(C)ccc4C)C3)n[nH]2)cc1 (stereo not given)	i	32µM*	u	-19%	u
CCNC(=O)N1CCOc2ccc(CCC(=O)Nc3ccc(F)cc3F)cc2C1	i	-30%	40µM*	u	-5%
Cn1nc2n(c1=O)CCN(S(=O)(=O)c1ccccc1C(F)(F)F)CC2	i	-13%	-13%	-1%	i
Cn1cc(CN[C@H]2[C@H](O)[C@H](O)C[C@@H]2c2cccnc2)c2ccccc21	i	u	100µM*	1%[70.6 µM]	u
COCCOc1ccc2c(n1)CCN(C(=O)NCCC(C)C)C2	14µM*	-20%	-15%	4%	-6%
CC1CCN(C(=O)c2cc3n(n2)CC(c2ccc(Cl)cc2)OC3)CC1 (stereo not given)	i	40µM*	u	u	i
SMILES	FLuc inh	3T3 cytotox	HEK293 tox	NPR1 antag	GPT2 inh
CCOCCn1c(=O)[nH]c2cc(C(=O)NCCc3ccc(C)s3)ccc21	40µM*	-25%	u	4%	u
C#CCNC(=O)[C@@H]1Cc2cn(Cc3c(C)noc3C)c3cccc(c23)[C@H](CC(C)C)N1	i	50µM*	40µM*	-29%[70.6 µM]	u
CCOc1ccc(C(=O)N2CCN(c3cc(-c4ccc(OC)cc4)[nH]n3)CC2)cc1	i	u	u	-23%	i
N#CC1CCN(C(=O)C2CCN(c3nccc(Nc4ccccc4F)n3)CC2)CC1	x	u	u	x	i
COc1ccc(CN2CCNc3cc(-c4ccccc4)ncc3C2)cc1	u	u	50µM*	-20%[70.6 µM]	-9%[88.5 µM]
O=C(Nc1cccnc1)c1ccc2c(c1)OCCN(c1cccc(OC(F)(F)F)c1)C2	i	u	28µM*	u	2%[88.5 µM]
CC1=C[C@@H](CNC(=O)CN(C)C)[C@H](C(C)C)C[C@H]1Cc1nc2ccc(C)cc2[nH]1	i	79µM*	u	-4%[70.6 µM]	i
Cc1ccc(Nc2ccnc(N3CCC(NC(=O)c4ccc(C)cc4)CC3)n2)cc1	x	u	u	x	-21%
O=C(Cc1ccc(F)cc1)N1CCCC(C(=O)N2CCC(c3nc4ncccc4[nH]3)CC2)C1 (stereo not given)	x	-24%	-26%	x	-7%
CCN1C(=O)C2(CCN(S(=O)(=O)Cc3ccccc3)CC2)c2ccccc21	i	-4%	-1%	-10%	-6%
O=C(NC1CCN(c2cc(-c3cccs3)[nH]n2)C1)c1cccc(Cl)c1 (stereo not given)	i	u	40µM*	-9%	u
COc1ccccc1Cn1c(-c2ccc(Cl)cc2)nc(C)c(CCO)c1=O	i	u	32µM*	7%	i
CN(C)C(=O)c1cnn2ncccc12	u	-2%[174 µM]	4%[230 µM]	14%[70.6 µM]	i
CCc1nc2c(c(-c3ccc(OC)cc3)n1)CCN(Cc1cc(C)on1)CC2	x	20µM*	4%	x	i
CCOC(=O)C1CCN(C(=O)C2COC3(CCCCC3)N2C(=O)c2ccccc2)CC1 (stereo not given)	i	-34%	-10%	-4%	i
CC(C)(C)OCC1CN(Cc2cccc(F)c2)[S+](=O)([O-])c2cccnc2O1 (stereo not given)	x	-28%[46.1 µM]	u	x	-2%[27.3 µM]
COC(=O)[C@@H]1Cc2c([nH]c3ccccc23)[C@H]2C[C@@H](NCCO)C[C@@H](c3ccccc3)N21	u	32µM*	40µM*	-16%[70.6 µM]	2%[88.5 µM]
Cc1ccc(S(=O)(=O)N2CCCC(Cn3c(C)nc4cccnc43)C2)cc1 (stereo not given)	i	u	u	-19%	1%
S=C(Nc1cccc2ccccc12)N[C@H]1CO[C@H]2[C@@H]1OC[C@H]2OCc1ccccc1	i	u	63µM*	u	2%[88.5 µM]
